An excerpt weighted towards active compounds, which were near 4% of everything screened.
CF NFkB inh = inhibitors of PAF-induced NF-kB signaling, primary screen, cell-based, GFP fluorescence, uHTS; KKLEB NF-kB-GFP reporter, GFP fluorescence overnight; inhibition, % at 5 µM; actives 0.86% (n = 360,000); AID 588850, 2011;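 active = at least 50% inhibition at 5 µM, scaled per plate between neutral and stimulator controls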;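 also: PAF is a Pseudomonas aeruginosa culture filtrate used as stimulus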
Peg3 promoter = Peg3 promoter-driven luciferase inhibitors, primary screen, cell-based, HeLa, luciferase luminescence; HeLa PEG-Prom luciferase reporter, overnight; inhibition, % at 20 µM; actives 1.7% (n = 360,000);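 active = inhibition of at least 50% at 20 µM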
TROY signal inh = inhibitors of TROY-driven NF-kB signaling, primary screen, Q293 LMP1-TROYcd cells, NF-kB luciferase, uHTS | actives 0.98% (n = 360,000) | inhibition, % at 10 µM | Q293 LMP1-TROYcd NF-kB luciferase reporter, 4 h;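 active = compounds whose plate-normalised and pattern-corrected inhibition of the luciferase reporter signal at the single screening dose is 50% or more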
HIF-2a inh = HIF-2a reporter inhibitors, primary screen, luminescence, 786-0 RCC cells; 786-0 RCC cells HIF-2a reporter, luciferase luminescence, overnight; inhibition, % at 18.8 µM; actives 0.72% (n = 360,000); AID 624352, 2012;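 active = inhibition of the luminescence signal of 40% or more relative to plate controls, in a single-dose primary screen at 18.75 µM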
TWEAK Fn14 block = inhibitors of TWEAK-Fn14 signaling, primary screen, luciferase reporter cells, uHTS | TWEAK-stimulated Fn14 reporter cells, luciferase luminescence, 8 h | inhibition, % at 10 µM | actives 2% (n = 360,000); in the data active = inhibition above about 50%
KKLEB cytotox = cytotoxicity in KKLEB CF airway cells, primary screen, cytotoxicity control for CF NF-kB inhibitor project, cell-based, uHTS, fluorescence assay plates; KKLEB CF airway cells viability, ATPlite luminescence, overnight; stronger effect = lower value; cells stimulated with P. aeruginosa culture filtrate; activity change (cytotoxicity), % at 5 µM; actives 0.36% (n = 360,000); AID 602141, 2011;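 active = corrected activity change at or below -50% at 5 µM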
Numbers stand for hits; . = inactive; / = no result given.

SMILES | CF NFkB inh | Peg3 promoter | TROY signal inh | HIF-2a inh | TWEAK Fn14 block | KKLEB cytotox
CCOc1ccc2nc(NC(=O)c3ccoc3C)sc2c1 | . | . | . | . | 63.2 | .
O=[N+]([O-])c1ccc(Nc2nc(N/N=C\c3ccc4c(c3)OCO4)nc(N3CCCCC3)n2)cc1 | . | . | . | . | 54.5 | .
CCCCOc1ccc(C(=O)N/N=C/c2ccc(OCCN3CCCCC3)c(OC)c2)cc1 | . | 65.2 | . | . | . | .
O=C(Cc1cccc2ccccc12)Nc1ccc(OC(F)F)c(Cl)c1 | . | . | . | . | . | .
O=C(O)C1CCCCC1C(=O)Nc1ccc2c(c1)OCCO2 (configuration not stated) | . | . | 68.5 | . | 82.6 | .
CC(C)CC1OC(C(C)C)Cc2[nH]c(=S)[nH]c(=O)c21 (configuration not stated) | / | / | . | . | . | /
CCOC1=C2[C@H](c3ccc(CC)cc3)N(S(=O)(=O)c3ccc(C)cc3)C[C@H]2C(C#N)(C#N)C(C#N)(C#N)C1 | . | 88.8 | . | 61.8 | . | .
O=C(NCc1ccccc1)c1ccc(S(=O)(=O)NCc2ccco2)cc1 | . | . | . | . | . | .
Cc1cccc(-c2cc3c(N=O)c4ccccc4c-3n[nH]2)c1 | . | . | . | . | 53.0 | .
COc1ccc(-c2c(C)nn3c(N)c(C#N)cnc23)cc1OC | . | . | . | . | 50 | .
COc1ccc(-[n+]2c(C)cc(/C=C3\Sc4ccccc4N3C)cc2C)cc1 | . | 114.7 | . | 53.1 | . | .
O=C(N/N=C\c1ccc2c(c1)OCO2)c1cncc(Br)c1 | . | . | . | . | 58 | .
Cc1cccc(NC(=S)N=Nc2c(O)[nH]c3ccccc23)c1 | . | . | . | . | 82.6 | .
N/C(=N\OC(=O)COc1ccc(Br)cc1Cl)c1ccccn1 | . | . | . | . | 66 | .
COc1ccc(/C=C/C(=O)Oc2ccc(/C=N/NC(=O)c3ccccc3)cc2)cc1OC | 51.5 | . | . | . | . | -68.2
COCCNC(=O)C1CCCN(C(=O)C2(c3ccc(Cl)cc3)CCCC2)CC1 (configuration not stated) | . | . | . | . | . | .
CC(O)(CC(=O)CC(=O)c1ccccc1)c1ccccc1 (configuration not stated) | . | 52 | . | . | . | .
CCCOc1ccc(/C=N/Nc2cccc([N+](=O)[O-])c2)c(O)c1 | . | . | . | . | . | .
CC(C)Cc1cc(C(=O)N2CCN(C(c3ccccc3)c3ccccc3)CC2)no1 | . | . | . | . | . | .
Cc1cc2c([nH]c3ccccc32)c2c1OC(C)(C)C=C2 | . | . | . | . | . | .
CC(=O)c1c(C)nc2ccccc2c1N | . | . | . | . | . | .
COc1ccc(OCC(O)CNC(C)c2ccccc2)cc1 (configuration not stated) | . | . | . | . | . | .
Cc1nc2c(ccc3nc(NC(=O)C(c4ccccc4)c4ccccc4)sc32)s1 | . | . | . | . | 75 | .
CC(C)(C)c1ccc(/C=N/N2C(=O)CSC2=S)cc1 | . | . | . | 57 | 68 | .
COc1ccccc1CNC(=O)CCC(=O)N1Cc2cccc(OC)c2Oc2ncccc21 | . | . | . | . | . | .
SMILES | CF NFkB inh | Peg3 promoter | TROY signal inh | HIF-2a inh | TWEAK Fn14 block | KKLEB cytotox
CCN1C[C@@H]2[C@@H]3C(=O)N(Cc4ccccc4)C(=O)[C@@H]3[C@](C)(C1=O)N2C(=O)c1ccc(Cl)c(Cl)c1 | . | . | . | . | . | .
CCCCc1nnc(NC(=O)c2ccccc2OCc2c(C)noc2C)s1 | . | . | . | . | . | .
CCc1ccc(OCC(=O)c2c(O)c3ccccc3oc2=O)cc1 | . | . | 58.7 | . | . | .
CN1CCN(c2ccc(S(=O)(=O)N3CCCCC3)cc2NC(=O)/C=C/c2ccc(OC(F)F)cc2)CC1 | . | 76 | . | . | . | .
O=C(Nc1ccncc1NC(=O)c1cccc([N+](=O)[O-])c1)c1cccc([N+](=O)[O-])c1 | . | 58 | . | . | . | .
CCCOC(=O)C1=C(C)NC(=O)NC1c1cccc2ccccc12 (configuration not stated) | . | . | . | . | . | .
CC(C)(C)OC(=O)NCCCCCNC(=O)c1[nH]cnc1C(=O)Nc1ccccc1 | . | . | . | . | . | .
CNC(=O)COc1ccc(Nc2nnc(-c3ccc(C)c(S(N)(=O)=O)c3)c3ccccc23)cc1 | . | . | . | . | . | .
CCOc1ccc2nc(NC(=O)c3ccc(OC)c(S(=O)(=O)N4CCOCC4)c3)sc2c1 | . | . | 53 | . | . | .
CCc1nc(N)nc(N)c1-c1ccc(N(C)Cc2ccccc2)c([N+](=O)[O-])c1 | . | . | . | . | 68 | .
CCN(CC)CCN1C(=O)c2cccc3cc(N)cc(c23)C1=O | . | 51 | . | . | . | .
Cc1ccc(C(=O)Cn2cnc3ccccc3c2=O)cc1 | . | . | 54.3 | . | . | .
COc1ccc(CCNC(=O)c2nnn(-c3ccccc3OC)c2N)cc1OC | . | . | . | . | . | .
COc1cccc(CNc2nc3cc(-c4ccsc4)sc3c(=O)n2C)c1OC | . | . | . | . | 82 | .
COC(=O)C(Sc1ccc(Cl)cc1)C1SC(=S)N(Cc2ccccc2)C1=O (configuration not stated) | 57.8 | . | . | . | . | .
COC(=O)[C@@]12C[C@@H](CC(=O)N3CCCC3)C(=O)N(Cc3ccccc3)C1=CCC(C)(C)C2 | / | / | / | . | / | /
CCCCN(CC)c1nc(-c2ccncc2)nc2ccccc12 | . | . | . | . | 57 | .
COc1ccc(/C(N)=N/OC(=O)CN(C)S(=O)(=O)c2ccc(C)cc2)cc1 | . | . | . | . | 68.3 | .
C=CCC1(CC=C)CC(Cc2cnccn2)N(C(=O)OC(C)(C)C)C1 (configuration not stated) | . | . | . | . | . | .
C[C@H]1CN([C@@H](C)CO)C(=O)CCCn2nncc2CO[C@H]1CN(C)C(=O)Nc1cccc(Oc2ccccn2)c1 | . | . | . | . | . | .
Cc1c(/C(O)=C2\C(=O)C(=O)N(CCN(C)C)C2c2cccnc2)cnn1-c1ccccc1 (configuration not stated) | . | . | . | . | . | .
CCOC(=O)C1CCCN(C(=O)c2ccc(-c3ccccc3)cc2)CC1 (configuration not stated) | . | . | . | . | . | .
COc1cc(NS(C)(=O)=O)c(OC)cc1NC(=O)c1ccccc1 | . | . | . | . | 57.3 | .
COc1ccc(-c2cn3c4c(sc3n2)CCCC4)cc1 | . | . | . | . | 73 | -67
O=C(Nc1cccc(NC(=O)c2cccc([N+](=O)[O-])c2)n1)c1cccc([N+](=O)[O-])c1 | . | . | . | . | . | .
CCN(c1ccccc1)S(=O)(=O)c1cc(NC(=O)Nc2ccccc2C#N)ccc1Cl | . | . | . | . | . | .
